{
  "source": "PubChem BioAssay (NCI)",
  "note": "“And” between values parts separate entries of the source, which are not always exact repeats. Equal entries are not always repeated. This is part of a sample that, as a whole, favours compounds with a hit. Of some 83,000 tested, about 20% had one in any assay.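 The test compound was applied at a single concentration to cells in 96-well plates for 48 hours, and percent growth was recorded.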 The source made the active and inactive calls. Rule for the calls: active = growth percent below 10; inactive = the rest.",
  "data": [
    {"test_system": "MDA-MB-468 breast", "experiment": "NCI-60 one-dose screen, 48 h (100 = growth as untreated, 0 = no growth, -100 = all killed)", "settings": "10 µM unless noted", "values": [
      {"smiles": "ClC1=C(Cl)C(Cl)=C(Cl)C1=C/C=C/c1ccccc1", "growth": "-50.3% (active)"},
      {"smiles": "COc1ccn2c(C(C)=O)cc(C(=O)c3ccc4c(c3)Sc3ccccc3N4)c2c1", "growth": "-4.11% (active)"},
      {"smiles": "COC(=O)[C@]12CC[C@@H](C)[C@H](C)[C@@H]1C1=CC[C@@H]3[C@@]4(C)C(C=O)=C[C@@](C)(COS(C)(=O)=O)C4=CC[C@@]3(C)[C@]1(C)CC2", "growth": "-59.8% (active)"},
      {"smiles": "O=C1N(C[P+](c2ccccc2)(c2ccccc2)c2ccccc2)CCCN1C[P+](c1ccccc1)(c1ccccc1)c1ccccc1", "growth": "105% (inactive)"},
      {"smiles": "CN1CCN(Cc2ccc(NC(=O)c3cncc(C#Cc4c(N)ncc5ccc(F)cc45)c3)cc2C(F)(F)F)CC1", "growth": "54.3% (inactive)"},
      {"smiles": "COc1ccc(C(=O)c2cc(C)c(OC)c(C)c2)c(OC)c1N(C(=O)C(Cl)Cl)C(=O)C(Cl)Cl", "growth": "21.6% (inactive)"},
      {"smiles": "NC(Cc1c[nH]c2ccccc12)C(=O)O", "note": "(stereo not given)", "growth": "110% (inactive) and 112% (inactive)"},
      {"smiles": "CCCCn1c2cc(OCc3cn(-c4ccc(Cl)cc4)nn3)ccc2c2ccnc(C)c21", "growth": "22.3% (inactive)"},
      {"smiles": "Cc1ccc(/C=C/C(=O)c2ccc(-n3cc(CN4CCN(c5cc6c(cc5F)c(=O)c(C(=O)O)cn6C5CC5)CC4)nn3)cc2)cc1", "growth": "77.1% (inactive)"},
      {"smiles": "CC(=O)c1c[nH]c2ccccc12", "growth": "104% (inactive)"},
      {"smiles": "O=C(Nc1ccc(C23CC4CC(CC(c5ccccc5)(C4)C2)C3)cc1)c1cccs1", "growth": "38.6% (inactive)"},
      {"smiles": "Cc1nc2c(=O)[nH]c(SCC(=O)Nc3cccc(F)c3)nc2[nH]c1=O", "growth": "98.9% (inactive)"},
      {"smiles": "C=C(C)[C@@H]1CCC=C2CC[C@]3(C)[C@H](CC[C@@H]4[C@@]5(C)CCCNC(C)(C)[C@@H]5CC[C@]43C)[C@H]21", "growth": "-31.5% (active)"},
      {"smiles": "COc1ccc(-c2cc(-c3cccnc3)nc3sc4c(Cl)nnnc4c23)cc1OC", "growth": "80.1% (inactive)"},
      {"smiles": "COc1ccc(C(=O)CSc2nccc(Nc3ccc(C(=O)O)cc3)n2)cc1", "growth": "104% (inactive)"},
      {"smiles": "CCOc1ccc(NC(=O)c2cc(OC)c(OC)c(OC)c2)cc1", "growth": "8.51% (active)"},
      {"smiles": "Cc1ccc(S(=O)(=O)OC[C@]23CCC(C)(C)C[C@H]2C2=CC[C@@H]4[C@@]5(C)CCCNC(C)(C)[C@@H]5CC[C@@]4(C)[C@]2(C)CC3)cc1", "growth": "-35.1% (active)"},
      {"smiles": "CN(C)c1ccc(/C=C2/C=C(c3ccccc3)OC2=O)cc1", "growth": "-8.42% (active)"},
      {"smiles": "COc1ccc(Oc2ccccc2NC(=O)CNC(=O)c2cccc3ccccc23)cc1", "growth": "23.7% [5 µM] (inactive)"},
      {"smiles": "Cn1cc(-c2nnc(N)nc2-c2c[nH]c3ccc(F)cc23)c2cc(F)ccc21", "growth": "-15.1% (active)"},
      {"smiles": "CCCCCCCCSC1=CC(=O)C(OC)=C(OC)C1=O", "growth": "-75% (active)"},
      {"smiles": "CC1=C(C#N)C(C)(C)C(C#N)=C(C)N1", "growth": "98.6% (inactive)"},
      {"smiles": "COC(=O)[C@]12CC[C@@H](C)[C@H](C)[C@@H]1C1=CC[C@@H]3[C@@]4(C)C(C=O)=C[C@@](C)(COC(C)=O)C4=CC[C@@]3(C)[C@]1(C)CC2", "growth": "-3.02% (active)"},
      {"smiles": "COC(=O)c1cc(-c2ccc(C)cc2)n(C(=O)CSc2nc3sc(C(N)=O)c(C)c3c(=O)n2Cc2ccccc2)n1", "growth": "107% (inactive)"},
      {"smiles": "CCN(CC)c1ccc2cc(C(Nc3ccc(Cl)cc3)c3nnnn3C(C)(C)C)c(=O)oc2c1", "note": "(stereo not given)", "growth": "109% (inactive)"},
      {"smiles": "O=C(CSc1nnc(-c2cnccn2)n1-c1ccccc1)c1ccc(Cl)cc1", "growth": "97.6% (inactive)"},
      {"smiles": "CCOCCC(=O)O", "growth": "99.2% (inactive)"},
      {"smiles": "O=C1CCC(=O)CC1", "growth": "115% (inactive)"},
      {"smiles": "Cc1nn(-c2ccc(F)cc2)c2ncnc(Oc3ccc(NC(=O)Nc4ccc(Cl)c(C(F)(F)F)c4)cc3)c12", "growth": "97.8% (inactive)"},
      {"smiles": "OC1CCN(CCCOc2c3ccc(Cl)cc3nc3c2oc2ccc(Cl)cc23)CC1", "growth": "1% (active)"},
      {"smiles": "N#Cc1c(Nc2cccc(Cl)c2)sc(C(=O)c2cc3cc(Cl)ccc3o2)c1N", "growth": "100% (inactive)"},
      {"smiles": "O=C(NCCNC(=O)Oc1cccc2ccccc12)Oc1cccc2ccccc12", "growth": "103% (inactive)"},
      {"smiles": "Cc1ccc(-n2cc(/C=C/C(=O)c3ccc(O)cc3)c(-c3ccc(S(C)(=O)=O)cc3)n2)cc1", "growth": "93.8% (inactive)"},
      {"smiles": "O=C1c2cc3c(cc2-c2c1c1ccc(Cl)cc1c(=O)n2CCCNCCO)OCO3", "growth": "-91.6% (active)"},
      {"smiles": "NS(=O)(=O)c1ccc(Br)cc1", "growth": "102% (inactive)"},
      {"smiles": "CCCCSc1ncnc2c1ncn2C1CCCCO1", "note": "(stereo not given)", "growth": "122% (inactive)"},
      {"smiles": "COc1cc2ncnc(Nc3ccc(F)c(Cl)c3)c2cc1OCC(=O)N1CCN(c2ccccc2)CC1", "growth": "-17.5% (active)"},
      {"smiles": "CCC(=O)Oc1ccc(OCc2ccccc2)cc1", "growth": "104% (inactive) and 118% (inactive)"},
      {"smiles": "COc1cc(-c2cc(-c3cc(OC)c(OC)c(OC)c3)nc3nc(N)[nH]c(=O)c23)ccc1Oc1ccnc2cc(Cl)ccc12", "growth": "15.9% (inactive)"},
      {"smiles": "COc1ccc(C2=NN(C(C)=O)C(c3cn(Cc4ccc(Cl)cc4)c4ccccc34)C2)cc1", "note": "(stereo not given)", "growth": "69.2% (inactive)"}
    ]}
  ]
}
